VP16 counter: counter-screen for ROR gamma inhibitors: Gal4-VP16 reporter. Drosophila S2 Gal4-VP16 UAS-luciferase, luminescence, 20 h. Potency, µM (top dose mostly 53.6 µM), hits mostly inhibitors. actives 3.5% (n = 310,000);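 further: Gal4-VP16 expression switched on by copper sulfate through the metallothionein promoter; nearly all actives have a fitted effect of over 50% in size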
TDP1 block: blocks human tyrosyl-DNA phosphodiesterase 1; Q9NUW8; recombinant TDP1, AlphaScreen DNA substrate cleavage; Potency, µM (titrated, usually from 130 µM), usual class: inhibitors; actives 0.28% (n = 350,000); AID 485290; further: nearly all actives have a fitted effect of over 40% in size
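Signal: AlphaScreen proximity between streptavidin donor and anti-FITC acceptor beads on intact substrate. Reaction: Tdp1 1 nM, substrate 15 nM final, 5 min RT after 15 min compound preincubation.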
TDP1 cell CPT: DT40-hTDP1 cell growth loss with CPT; chicken DT40 Tdp1-/-;hTDP1 cells + 20 nM CPT, ATP luminescence, 48 h; Potency, µM (titrated, usually from 46.2 µM), hits mostly inhibitors; actives 12% (n = 420,000); further: nearly all actives have a fitted effect of over 55% in size
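Cell growth measured by CellTiter-Glo luminescence after a minimum 48 h, 37 C compound exposure with 20 nM CPT in Tdp1-knockout DT40 cells stably expressing hTDP1, seeded 400/well; qHTS titration format.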
DT40 TDP1 no CPT: qHTS for Inhibitors of human tyrosyl-DNA phosphodiesterase 1 (TDP1): qHTS in cells in absence of CPT; DT40 Tdp1-/- hTDP1 cells, no CPT, ATP luminescence, 48 h; AID 686978, 2013; actives 15% (n = 420,000); Potency, µM (top dose mostly 46.2 µM), usual class: inhibitors; further: nearly all actives have a fitted effect of over 55% in size
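Growth kinetics read by CellTiter-Glo luminescence after ≥48 hr at 37 °C. Cells: DT40 Tdp1-/- stably carrying human TDP1, 400 per well, compound exposure in the absence of CPT (DMSO vehicle).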
RORgamma inh: inhibitors of mouse ROR gamma transcriptional activity; P51450; Drosophila S2 Gal4-RORgamma UAS-luciferase reporter, 20 h; Potency, µM (doses to about 53.6 µM), actives largely listed as inhibitors; actives 5.4% (n = 310,000); further: nearly all actives have a fitted effect of over 60% in size
Target sequence (P51450 whole entry, looked up, the tested form may be a part): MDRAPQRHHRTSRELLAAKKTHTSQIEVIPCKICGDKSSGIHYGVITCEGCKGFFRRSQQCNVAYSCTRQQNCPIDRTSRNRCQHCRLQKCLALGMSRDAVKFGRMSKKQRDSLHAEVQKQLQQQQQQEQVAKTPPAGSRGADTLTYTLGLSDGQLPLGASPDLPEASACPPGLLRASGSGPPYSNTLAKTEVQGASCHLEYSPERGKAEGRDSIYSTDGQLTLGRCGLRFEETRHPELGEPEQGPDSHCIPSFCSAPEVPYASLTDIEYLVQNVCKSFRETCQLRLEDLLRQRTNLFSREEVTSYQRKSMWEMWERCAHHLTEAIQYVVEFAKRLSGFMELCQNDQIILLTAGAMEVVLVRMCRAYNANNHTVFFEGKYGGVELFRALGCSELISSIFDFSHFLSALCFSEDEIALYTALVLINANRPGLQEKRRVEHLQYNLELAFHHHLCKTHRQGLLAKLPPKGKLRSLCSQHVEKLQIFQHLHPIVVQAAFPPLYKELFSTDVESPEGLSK
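Drosophila S2 cells stably expressing Gal4-DBD/mouse RORγ fusion under metallothionein promoter plus UAS-luciferase; compound 1 h, then 700 uM CuSO4 induction for 20 h at ambient temperature; inhibition read as reduced luminescence.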
A number is an active result; 0 = inactive; ? = inconclusive; - = no result given; [ ] = remark or other dose. An excerpt weighted towards active compounds, which were near 19% of everything screened. The call rests on the fitted dose curve; in most records, active means well fitted curve in the direction sought with a large enough effect; inconclusive means small, poorly fitted or top-dose-only effect, or another doubt; inactive means no such curve, though single readings can be large; an effect the other way counts as inactive or inconclusive.

SMILES	VP16 counter	TDP1 block	TDP1 cell CPT	DT40 TDP1 no CPT	RORgamma inh
CCCn1nc(NC(=O)c2cccs2)c2cc3ccccc3nc21	0	-	?	?	0
COc1cccc(N2C(=O)Nc3ccc(Br)cc3C2(O)C(=O)NCCN(C)C)c1 (centres undefined)	0	-	0	0	0
COc1cccc(Nc2ncnc3ccccc23)c1	0	0	?	?	?
CCc1ccc(N2CC(C(=O)Nc3ccc(C)c(S(=O)(=O)N4CCOCC4)c3)CC2=O)cc1 (centres undefined)	0	0	?	?	0
COC(=O)c1cc(S(=O)(=O)NCC2CCN(Cc3ccc(F)cc3)CC2)c[nH]1	0	0	0	0	0
N#Cc1c(NCc2ccccc2)ccnc1Cl	-	-	?	21µM	-
CCOC(=O)CSc1nc2ccccc2c(=O)n1CC1CCCC1	0	-	10µM	15µM	0
CCOc1cc(C(=S)N2CCOCC2)ccc1OS(=O)(=O)c1ccccc1[N+](=O)[O-]	0	0	?	?	0
CCn1cc(C(=O)NC2CC3CCC2C3)c(=O)c2ccc(C)nc21 (centres undefined)	0	0	-	-	0
C[C@@]12C(=O)Nc3cc(Cl)ccc3C(=O)N1[C@H]1c3cc(Br)ccc3OC[C@@H]1[C@@H]2c1ccccc1	-	0	15µM	23µM	-
CCCCCCCCCCOC(=O)C[N+](C)(C)C/C=C(/C)Cl	22.4µM	0	8.2µM	3.66µM	0
CCOC(=O)N1CCN(C(=S)NC(=O)c2ccc(Br)cc2)CC1	1.26µM	0	?	13µM	0.562µM
CCCC[C@@H](C=O)NC(=O)[C@H](CC(C)C)NC(=O)[C@H](CC(C)C)NC(C)=O	0	0	1.26µM	1.13µM	?
CCOC(=O)N1CCN(CCC(=O)Nc2cccc(Cl)c2C)CC1	0	-	0	?	0
O=C(O)C1CCN(C(=O)c2scc3c2OCCO3)CC1	0	0	0	0	0
COc1ccc(/C=C(\C#N)c2nc3ccccc3n2C)c(OC)c1	-	0[12.3 µM]	?	?	-
CCOc1ccc(C(=O)NCCc2sc(-c3ccc(F)cc3)nc2C)cc1	-	0	?	?	-
C/C(=N\Nc1nncc2ccccc12)c1cccc(OC(F)F)c1	?	0	0	?	?
COc1cc(COc2cc(N)c(Cl)cc2C(=O)CCC2CCN(CCNS(C)(=O)=O)CC2)cc(OC)c1	16µM	0	27µM	16µM	16µM
CCOc1ccc(CNC(=O)c2nnc(CS(=O)(=O)c3ccccc3)o2)cc1OC	0	-	0	0	0
Cc1ccc(C)c(N2CCN(C(=O)c3ccc(N4CCCC4=O)cc3)CC2)c1	0	-	?	16.4µM	0
NS(=O)(=O)c1ccc2c(c1)C(=NO)c1cc(S(N)(=O)=O)ccc1-2	0	-	0	0	0[1.91 µM]
CC(C)(C)c1ccc(C(=O)N2CCN(Cc3cc(=O)n4nc(-c5ccccc5F)sc4n3)CC2)cc1	-	0	0	0	-
Cc1ccc(S(=O)(=O)N2CCN(c3cnn(-c4ccccc4)c(=O)c3Cl)CC2)cc1	0	0	0	0	0
O=C(NC1CCCCCC1)C1CCN(S(=O)(=O)c2c(Cl)cccc2Cl)CC1	-	0	23µM	23µM	-
SMILES	VP16 counter	TDP1 block	TDP1 cell CPT	DT40 TDP1 no CPT	RORgamma inh
CCCc1ccc(OCc2ccc(C(=O)N3CCSCC3)o2)cc1	0	-	?	0	?
CC1(C)Cc2nc3sc4c(=O)n(CC(=O)NCc5ccco5)cnc4c3cc2CO1	0	0	4.6µM	8.2µM	?
O=C(Nc1nc(-c2cc3ccccc3oc2=O)cs1)c1ccco1	0	0	?	?	0
CC1CC(C)CN(S(=O)(=O)c2ccc(C(=O)Nc3nnc(C4CC4)o3)cc2)C1 (centres undefined)	0.631µM	0	?	?	0.562µM
COc1ccc(OCC(=O)Nc2ccc(OC)c(S(=O)(=O)N3CCCCC3)c2)cc1	-	0	15µM	12µM	-
O=C(c1ccc2ccccc2c1)C1CCCN(C(=O)CN2C(=O)CSC2=O)C1 (centres undefined)	0	0	0	0	?
Cc1cc(C(=O)N2CCCC(C)(C(=O)NS(=O)(=O)C3CC3)C2)nn1C(C)(C)C (centres undefined)	-	-	?	2.9µM	-
S=C(NCC1CCCO1)NC1CCCC1 (centres undefined)	0	0	0	0	13µM
COc1ccc(NC(=O)CC2C(=O)N(c3cccc(OC)c3)C(=O)N2CCc2cccs2)cc1 (centres undefined)	-	0	?	20.6µM	-
O=C(NCCn1cc(SCc2ccccc2)c2ccccc21)c1ccccc1F	0	0	21µM	?	?
Cc1ccc(NC(=O)CN2CCc3ccccc3C2)cc1S(=O)(=O)N1CCOCC1	0	0	?	?	?
COc1ccc(OC)c(Nc2nc(N)nc(CSc3nnc(N)s3)n2)c1	0[0.365 µM]	0	0	0	0
N#Cc1ccc(OCC(=O)N/N=C(\CCC(=O)O)c2cccs2)cc1	0	0	0	0	0
CC(=O)c1cc(-c2ccccc2)n(CC(=O)Nc2ccc(C)c(C)c2)c1C	0	0	?	12µM	0
O=C(c1cc(-c2ccncc2)nc2ccccc12)N1CCCC(C(F)(F)F)C1 (centres undefined)	-	-	?	18µM	-
O=[N+]([O-])c1cc(S(=O)(=O)N2CCCCC2)ccc1NCc1cccc(Cl)c1	?	0	0	29µM	0
Cc1ccc(N2C(=O)CC(Sc3ccccc3C(=O)O)C2=O)cc1 (centres undefined)	?	0	7.3µM	15µM	0[10 µM]
CC1(OC(=O)c2ccc(Cl)nc2)C(=O)C=C2C=C3CCCN3C=C2C1=O (centres undefined)	0	8.9µM	?	?	0
CCOC(=O)c1c(S(=O)(=O)NCC(=O)Nc2ccc(C)c(Cl)c2)c(C)n(C)c1C	-	0	0	0	-
CC(C(=O)Nc1cc([N+](=O)[O-])ccc1Cl)N1CCN(c2ccccc2)CC1 (centres undefined)	0	0	0	0	0
COc1ccc(/C=C/C(=O)OCC(=O)N2CC(=O)Nc3ccccc32)cc1S(=O)(=O)N1CCOCC1	0	0	?	?	0
Oc1ccc(C[C@H]2CN([C@@H](Cc3cccc(O)c3)CN3CCC[C@@H]3CN3C(=S)NC[C@@H]3Cc3ccccc3)C(=S)N2CC2CCCCC2)cc1	-	-	3.7µM	2.9µM	-
COc1cc(C(=O)COC(=O)c2ccc3c(c2)OCCO3)cc(OC)c1OC	-	-	15µM	?	-
Cc1nsc2nc3c(F)c(F)c(F)c(F)c3cc12	0	-	?	?	?
C[C@H](CO)N1C[C@H](C)[C@@H](CN(C)Cc2cccc(C(=O)O)c2)Oc2cc(Br)ccc2S1(=O)=O	-	-	0	0	-
SMILES	VP16 counter	TDP1 block	TDP1 cell CPT	DT40 TDP1 no CPT	RORgamma inh
Nc1nc(SCc2ccccc2)c2ncn(C3CCCCC3)c2n1	-	-	?	29µM	-
COc1cc(C)c2c(=O)cc(-c3ccccc3)oc2c1	0	0	?	?	0
COc1ccc(S(=O)(=O)N2CCCC2C(=O)Nc2ccc(O)cc2)cc1 (centres undefined)	0	0	?	?	0
COc1ccc(N(CC(=O)N2CCN(c3cccc(C)c3)C(C)C2)S(=O)(=O)c2c(C)n[nH]c2C)cc1 (centres undefined)	0	0	?	?	0
CC(=O)N(c1nc(CCl)cs1)c1ccc(C)cc1C	0	0	0	0	0
COc1ccc(CCNC(=O)c2cnn(-c3ccc(F)cc3)c2C2CCN(C(=O)OC(C)(C)C)CC2)cc1OC	-	0	?	?	-
Cc1cccc(-c2cnc(C)nc2C2CCCN(C(=O)c3cccc(Cn4cccn4)c3)C2)c1 (centres undefined)	-	-	3.26µM	?	-
CC1CCCC(C)N1C(=O)COC(=O)CCc1nc2ccccc2c(=O)[nH]1 (centres undefined)	0	0	0	0	0
